Hits are enriched below; roughly 17% of the tested compounds scored in any of these assays.
TDP1 block: qHTS Assay for Inhibitors of Tyrosyl-DNA Phosphodiesterase (TDP1); Tyrosyl-DNA phosphodiesterase 1 (Homo sapiens), Q9NUW8; recombinant TDP1, AlphaScreen DNA substrate cleavage; Potency, µM (titrated, usually from 130 µM), inactives show top-dose activity change, negative = inhibition, actives largely listed as inhibitors; 350,000 tested, 0.28% active; note: % is set by controls: 0 for no effect and ±100 for the full control effect; nearly all actives have a fitted effect of over 40% in size
Target sequence (Q9NUW8 whole entry, looked up): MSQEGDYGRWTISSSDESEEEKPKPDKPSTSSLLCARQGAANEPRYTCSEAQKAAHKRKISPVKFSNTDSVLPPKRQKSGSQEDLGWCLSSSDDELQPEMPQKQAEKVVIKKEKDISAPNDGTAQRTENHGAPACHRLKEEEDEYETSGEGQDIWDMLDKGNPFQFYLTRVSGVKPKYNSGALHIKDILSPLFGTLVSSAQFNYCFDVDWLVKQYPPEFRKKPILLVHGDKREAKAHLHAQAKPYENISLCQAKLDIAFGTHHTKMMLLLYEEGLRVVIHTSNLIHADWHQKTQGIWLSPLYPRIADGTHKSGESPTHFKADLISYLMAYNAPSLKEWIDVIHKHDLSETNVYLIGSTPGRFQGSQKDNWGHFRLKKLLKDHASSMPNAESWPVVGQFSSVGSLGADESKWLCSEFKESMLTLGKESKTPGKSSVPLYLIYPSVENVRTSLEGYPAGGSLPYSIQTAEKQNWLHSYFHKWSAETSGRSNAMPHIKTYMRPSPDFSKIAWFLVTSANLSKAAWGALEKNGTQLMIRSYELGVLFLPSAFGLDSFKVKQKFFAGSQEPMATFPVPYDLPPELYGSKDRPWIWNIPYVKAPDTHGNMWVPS
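Tdp1 1 nM final; 15 min RT w/ cpd; substrate 15 nM, 5 min; beads 10 ug/ml, 10 min; AlphaScreen read. Neg ctrl: no enzyme.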
DT40 TDP1 CPT: qHTS for Inhibitors of human tyrosyl-DNA phosphodiesterase 1 (TDP1): qHTS in cells in presence of CPT. chicken DT40 Tdp1-/-;hTDP1 cells + 20 nM CPT, ATP luminescence, 48 h. Potency, µM (top dose mostly 46.2 µM), for the others: at the highest dose activity change, negative = growth inhibition, hits mostly inhibitors. 420,000 tested, 12% active; note: % is set by controls: 0 for no effect and ±100 for the full control effect; nearly all actives have a fitted effect of over 55% in size
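Chicken DT40 Tdp1-/- cells complemented with human TDP1, 400 cells/well, exposed to compounds plus 20 nM camptothecin for at least 48 h at 37 C; viability read as ATP content by CellTiter-Glo luminescence.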
TDP1 cell noCPT: qHTS for Inhibitors of human tyrosyl-DNA phosphodiesterase 1 (TDP1): qHTS in cells in absence of CPT | DT40 Tdp1-/- hTDP1 cells, no CPT, ATP luminescence, 48 h | 420,000 tested, 15% active | Potency, µM (series often up to 46.2 µM), for the others: at the highest dose activity change, negative = growth inhibition, hits mostly inhibitors | AID 686978, 2013; note: % is set by controls: 0 for no effect and ±100 for the full control effect; nearly all actives have a fitted effect of over 55% in size
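Growth kinetics read by CellTiter-Glo luminescence after ≥48 hr at 37 °C. Cells: DT40 Tdp1-/- stably carrying human TDP1, 400 per well, compound exposure in the absence of CPT (DMSO vehicle).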
ClpP mod: qHTS Assay for Activators of ClpP | Potency, µM (highest dose often 57.5 µM), inactives show at the highest dose activity change, negative = active | ATP-dependent Clp protease proteolytic subunit (Bacillus subtilis (strain 168)), P80244 | 340,000 tested, 1.9% active | purified B. subtilis ClpP, FRET peptide cleavage, 20 min; active = well fitted falling curve with a large enough effect; inconclusive = small, poorly fitted or top-dose-only effect; inactive = no such curve, though single readings can be large or run the other way; note: the source files actives as falling curves though it sought activators and does not explain the sign; nearly all actives have a fitted effect of over 65% in size
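FRET quenching reversal measured ClpP activation: 10 microg/mL B. subtilis ClpP at pH 8 with the FRET-FV decapeptide, read at 430 nm after 320 nm excitation. The 20-min minus 0-min signal was scaled between DMSO/no-enzyme wells and ADEP (5.8 microM final).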
* = called active by the depositor; ? = inconclusive; . = not tested or not shown; ! = not active in a repeat; [ ] = another dose, or the depositor's remark. Unless noted, calls come from the whole dose curve; as a rule, active = well fitted curve in the direction sought with a large enough effect; inconclusive = small, poorly fitted or top-dose-only effect, or another doubt; inactive = no such curve, though single readings can be large; an effect the other way counts as inactive or inconclusive. Potency is the fitted concentration of half-maximal effect.

SMILES	TDP1 block	DT40 TDP1 CPT	TDP1 cell noCPT	ClpP mod
OC1CCCN(c2c3c(nc4cc(-c5cccc(F)c5)nn24)CCCC3)C1 (stereo unspecified)	2%	23µM*	?	.
O=C(c1ccc(CS(=O)Cc2ccccc2Cl)o1)N1CCN(c2ccccn2)CC1 (stereo unspecified)	4%	?	16µM*	0%
CN(CC(=O)Nc1ccc(F)cc1)C(=O)CSc1nnc(Cc2ccccc2)o1	0%	?	-23%	0%
Cc1ccccc1S(=O)(=O)NC(=O)C1(C)CCN1C(=O)Cc1ccc(C(C)(C)C)cc1 (stereo unspecified)	.	-7%	17%	1%
CC(C)NC(=S)N/N=C/c1cc(Br)ccc1O	11%	4.6µM*	4.6µM*	-16%
Cc1ccc(Cn2c(C)c3cnn(CC(=O)NCCc4ccc(Cl)cc4)c(=O)c3c2C)cc1	0%	?	?	?
O=C(O)C(Cc1ccc(O)cc1)N1C(=O)C2CCCCC2C1=O (stereo unspecified)	5%	-9%	21%	1%
CCOC(=O)c1sc2cccc(F)c2c1S(=O)(=O)Nc1ccccc1F	8%	-2%	6%	2%
CC1CCN(c2nnc(N3CCC(C)CC3)c3ccccc23)CC1	.	?	?	1%
Cc1ccc(NC(=O)C(=O)NCCOc2ccc(Cl)cc2)c(C)c1	5%	-8%	1%	11%
CC(=O)Oc1cccc(N2C(=O)c3cccc4c([N+](=O)[O-])ccc(c34)C2=O)c1	.	2.3µM*	2.9µM*	1%
CCc1cccc(NC(=O)CCn2c(=O)c3cccn3c3cccnc32)c1	3%	-22%	-17%	-14%
COc1ccccc1CN1CCCC2(CCN(S(=O)(=O)c3ccccc3)CC2)C1	.	-3%	-8%	.
Cc1cc(S(=O)(=O)Nc2ccc(C(=O)NCC(c3ccco3)N3CCCCC3)cc2)ccc1F (stereo unspecified)	1%	-9%	-24%	-1%
COc1cc(SC)ccc1C(=O)Nc1cccc(S(=O)(=O)NC2=NCCCCC2)c1	-3%	21µM*	?	-4%
Cc1c(CC(=O)NCC(C)C)c(=O)oc2cc3c(cc12)CCC(C)(C)O3	.	16µM*	18µM*	4%
CCOC(=O)N1CCN(CCC(=O)Nc2ccc(C)cc2)CC1	2%	-9%	3%	2%
COc1ccc(C)cc1NS(=O)(=O)c1c(C)nc2sc(C)cn2c1=O	3%	?	?	-3%
O=C(Nc1ccccc1Cl)C1CCCN(S(=O)(=O)c2cccc3cccnc23)C1 (stereo unspecified)	5%	?	?	-3%
Cc1ccc2nc(SCC(=O)NC3CCCc4ccccc43)[nH]c2c1 (stereo unspecified)	1%	21µM*	16µM*	-1%
c1ccc(NC2=Nc3ccccc3CS2)cc1	-3%	-18%	-6%	-1%
CC[C@H](C)C(=O)O[C@H]1CCC=C2C=C[C@H](C)[C@H](CC[C@@H]3C[C@@H](O)CC(=O)O3)[C@H]21	0%	?	15µM*!	1%
N#CC1(NC(=O)CSc2nnc(-c3ccccc3F)o2)CCCCC1	-7%	-9%	-14%	.
Nc1ncnc2c(C3OC(CO)C(O)C3O)c[nH]c12 (stereo unspecified)	.	0.16µM*	0.15µM*	-3%
COc1cccc(/C=N/NC(=O)CNC(=O)/C=C\c2ccccc2)c1O	0%	?	2.1µM*	1%
SMILES	TDP1 block	DT40 TDP1 CPT	TDP1 cell noCPT	ClpP mod
CCc1ccc(OCc2ccccc2C(=O)Nc2ccc3nc(C)cc(N)c3c2)cc1	9%	5µM*	3.2µM*	-3%
COc1ccc2ccccc2c1CN1CCN(C(=O)c2ccco2)CC1	8%[0.0935 µM]	18µM*	15µM*	0%
CCOc1ccc(-c2ccc(NS(=O)(=O)c3cc(C)c(C)cc3C)cc2)nn1	7%	23µM*	18µM*	4%
COC(=O)c1cc(=O)n(-c2ccc(C(F)(F)F)cc2)[nH]1	5%	-2%	-12%	.
CN(C)CCCN(C(=O)c1ccco1)c1nc2ccc(Cl)cc2s1	2%	18µM*	16µM*	.
CCOc1ccc(CCNC(=O)NCc2noc3ccc(C)cc23)cc1	3%	-24%	?	0%
COc1cc(Br)c(CNc2cc(C)ccc2C)cc1OC	.	?	16µM*	1%
CC1CN(c2nc3c(c(=O)n(Cc4ccc(Cl)cc4)c(=O)n3C)n2C)CC(C)O1 (stereo unspecified)	2%	?	26µM*	-2%
O=C(C[C@H]1C(=O)N(c2ccccc2)C[C@@H]1Cc1ccccc1)Nc1ccc(Br)cc1	.	13µM*	9.2µM*	-6%
CC(=O)Nc1ccc(S(=O)(=O)NC2CC(=O)N(c3ccc(C)c(C)c3)C2)cc1 (stereo unspecified)	1%	?	?	1%
O=C(c1cc(Cl)nc2ccccc12)N(Cc1nnc(-c2ccccc2Cl)o1)C1CC1	.	16µM*	21µM*	-4%
COc1cc2c(c(OC)c1OC)-c1ccc(SC)c(=O)cc1C(NC=O)CC2 (stereo unspecified)	.	0.13µM*	0.16µM*	-1%
NC(=S)NN=C1CCC(C2CCCCC2)CC1 (stereo unspecified)	.	5.8µM*	3.7µM*	.
COc1ccc(-c2nc3c(c4c2C[C@H](c2ccccc2)OC4)CN(S(=O)(=O)c2ccc(NC(C)=O)cc2)CC3)c(C)c1	5%[21 µM]	.	.	.
CCc1cccc2c(C(=O)CN3C(=O)NC4(CCc5ccccc54)C3=O)c[nH]c12 (stereo unspecified)	1%	4.6µM*	4.6µM*	-3%
COc1cc([N+](=O)[O-])ccc1NC(=S)NNC(=O)CCC(=O)Nc1ccccc1Cl	4%	-13%	14%	1%
COc1cc2c(cc1OC)C(COc1ccc3c(C)cc(=O)oc3c1)N(C(=O)c1cc(Cl)ccc1OC)CC2 (stereo unspecified)	0%	?	?	-4%
CC(C)Cn1c(N)c(C(=O)COC(=O)/C=C/c2ccccc2)c(=O)n(C)c1=O	-3%	15µM*	?	-7%
CCOC(=O)c1sc(Nc2nc3cc4c(cc3s2)OCO4)cc1C	6%	-1%	-15%	28µM*
O=[N+]([O-])c1ccc(N2CCN(CCOc3nonc3-c3ccccc3)CC2)c(Cl)c1	4%	29µM*	?	-8%
CCOC(=O)C1(Cc2cccc(Cl)c2)CCCN(C(=O)c2ccnn2C)C1 (stereo unspecified)	2%	15µM*	?	-9%
COc1cc(C2C(C#N)=C(N)Oc3c2ccc2ccccc32)ccc1OCC(=O)Nc1cccc(C)c1 (stereo unspecified)	-3%	?	16µM*	?
CCOC(=O)c1[nH]c2ccc(OC)cc2c1NS(=O)(=O)c1ccc(OC)cc1OC	3%	-10%	?	-25%
